# HepG2 tox: qHTS for Inhibitors of TGF-b: Cytotox Counterscreen | HepG2 CAGA-GFP viability, ATP luminescence, 18 h | Potency, µM (top dose mostly 46.1 µM), without a hit: at the highest dose activity change, negative = cytotoxicity, usual class: cytotoxic | 410,000 compounds, 0.76% hits
#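 CellTiter-Glo luminescence gave cytotoxicity after 18 hours at 37 degrees C. The cells were HepG2 CAGA-GFP in 1% FBS DMEM, stimulated with 500 pg/mL TGF-beta after compound addition. %Activity was normalised to no-cell wells (complete cell-killing) and DMSO (no toxicity), and curves were fitted and classified.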
# ATXN2 expr inh: Primary qHTS for Inhibitors of ATXN expression; HEK-293 ATXN2-luciferase reporter, luminescence, 24 h; Potency, µM (titrated, usually from 57 µM), for the others: at the highest dose activity change, negative = inhibition, most hits filed as inhibitors; 360,000 compounds, 0.72% hits; note: % is set by controls: 0 for no effect and ±100 for the full control effect; nearly all actives have a fitted effect of over 55% in size
#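 ATXN2-luciferase reporter cells (luciferase flanked by upstream and downstream ATXN2 gene portions) were treated 24 h at 37 °C with compounds at up to 57 uM. SteadyGlo luminescence gave expression; GF-AFC fluorescence gave viability.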
# TDP1 cell noCPT: qHTS for Inhibitors of human tyrosyl-DNA phosphodiesterase 1 (TDP1): qHTS in cells in absence of CPT; DT40 Tdp1-/- hTDP1 cells, no CPT, ATP luminescence, 48 h; AID 686978, 2013; 420,000 compounds, 15% hits; Potency, µM (titrated, usually from 46.2 µM), for the others: at the highest dose activity change, negative = growth inhibition, hits mostly inhibitors; note: % is set by controls: 0 for no effect and ±100 for the full control effect; nearly all actives have a fitted effect of over 55% in size
#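 Cells were dispensed at 400 per well, compounds added by pin tool, plates incubated ≥48 hr at 37 °C, then CellTiter-Glo added for 30 min at room temperature before luminescence reading. Line: DT40 Tdp1-/- complemented with hTDP1; camptothecin omitted.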
# TGFb SMAD3 inh: qHTS for Inhibitors of TGF-b. HepG2 CAGA-GFP TGF-b/SMAD3 reporter, GFP fluorescence, 18 h; TGF-beta stimulated, 500 pg/mL final. Potency, µM (top dose mostly 46.1 µM), for the others: at the highest dose activity, negative = inhibition, actives largely listed as inhibitors. 410,000 compounds, 1.2% hits. AID 588855, 2011; note: % is set by controls: 0 for no effect and ±100 for the full control effect; nearly all actives have a fitted effect of over 65% in size
#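 HEPG2 CAGA-GFP, 1000 cells/well; 2 h settle, 37 C; cpd via pin tool; TGF-b 500 pg/mL final; 18 h, 37 C; GFP imaging ex488/em500-530; %Activity normalised to -TGF-b and +DMSO controls; CRC fit, curve class.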
# TDP1 cell CPT: qHTS for Inhibitors of human tyrosyl-DNA phosphodiesterase 1 (TDP1): qHTS in cells in presence of CPT. chicken DT40 Tdp1-/-;hTDP1 cells + 20 nM CPT, ATP luminescence, 48 h. Potency, µM (doses to about 46.2 µM), without a hit: at the top dose activity change, negative = growth inhibition, hits mostly inhibitors. 420,000 compounds, 12% hits; note: % is set by controls: 0 for no effect and ±100 for the full control effect; nearly all actives have a fitted effect of over 55% in size
#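 Cell growth measured by CellTiter-Glo luminescence after a minimum 48 h, 37 C compound exposure with 20 nM CPT in Tdp1-knockout DT40 cells stably expressing hTDP1, seeded 400/well; qHTS titration format.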
# ATXN viability: Viability Counterscreen for Primary qHTS for Inhibitors of ATXN expression; S2 cells (HEK-293 line with an ATXN2-luciferase reporter) viability, CellTiter-Fluor protease fluorescence, 24 h; Potency, µM (top dose mostly 56.7 µM), actives largely listed as cytotoxic; 400,000 compounds, 0.49% hits; AID 651635, 2014; note: nearly all actives have a fitted effect of over 40% in size
# The depositor's hits bear a star; i = inactive; ? = inconclusive; / = not tested or not shown; [ ] = another dose, or the depositor's remark. Only some compounds are listed: those with a hit (about 17% of all), similar ones and a draw of the others. Calls come from the whole dose curve; as a rule, active = well fitted curve in the direction sought with a large enough effect; inconclusive = small, poorly fitted or top-dose-only effect, or another doubt; inactive = no such curve, though single readings can be large; an effect the other way counts as inactive or inconclusive. Potency is the fitted concentration of half-maximal effect.
SMILES,HepG2 tox,ATXN2 expr inh,TDP1 cell noCPT,TGFb SMAD3 inh,TDP1 cell CPT,ATXN viability
Cc1ccc(NC(=O)CCN2C(=O)C3CC=CCC3C2=O)cc1Cl (stereo not given),0%,4%,0%,-2%,-16%,i
O=C(NCc1ccccc1)c1cc(C2CCCCN2C(=O)OCCF)on1 (stereo not given),-2%,-3%,-10%,17%,1%,i
Cn1c(CSCCOc2ccccc2)n[nH]c1=S,-10%,29%,16µM*,0%,-18%,i
O=[S+]([O-])([O-])c1ccc2c(c1)cc([S+](=O)([O-])[O-])c1nn(-c3ccc(/C=C/c4ccc(-n5nc6c([S+](=O)([O-])[O-])cc7cc([S+](=O)([O-])[O-])ccc7c6n5)cc4[S+](=O)([O-])[O-])c([S+](=O)([O-])[O-])c3)nc12,-16%,/,0%,-15%,9%,/
O=C1N/C(=N\N=C\c2cccs2)SC1Cc1cccc(Cl)c1 (stereo not given),-15%,-29%,10µM*,?,12µM*,?
COc1cc(/C=C/C(=O)O)cc(S(=O)(=O)Nc2ccc3nc(C)sc3c2)c1OC,23%,8%,-5%,0%,7%,i
CCOc1cc(C(=O)N2CCC(CC3CC(c4ccc(Cl)cc4)=NO3)(C(=O)NCC3CCCCC3)CC2)cc(OCC)c1OCC (stereo not given),11%,0%,18µM*,?,23µM*,?
COc1ccc(Cl)cc1NC(=O)CN(C)C(=O)c1ccc(OCc2ccccc2)c(OC)c1,-33%,1%,23µM*,?,?,i
CC1(C)CC(=O)C(N=Nc2ccc(S(=O)(=O)N3CCOCC3)cc2)=C(O)C1,-15%,-16%,-19%,-11%,7%,i
Cc1nn(-c2ccccc2)c(C)c1NC(=O)COC(=O)c1ccccc1,4%,7%,13%,3%,-11%,i
O=C(c1cc2c(s1)-c1ccccc1S(=O)(=O)C2)N1CCN(Cc2ccccc2)CC1,-40%,?,16µM*,-37%,18µM*,i
COc1ccc(OC)c(-c2ccc(O)c(CN3CCc4c([nH]c5ccccc45)C3)c2)c1,/,/,?,/,-5%[9.04 µM],?
COc1cccc(Cn2c(C(C)n3c(-c4cnccn4)nc4ccccc43)nc3ccccc32)c1 (stereo not given),/,/,21µM*,/,?,/
Cc1cc2nc(-c3ccc(F)cc3)c(Cc3cccc(Cl)c3)n2c(C)c1Br,/,1%,?,/,23µM*,i
CCCCCC(=O)N1CCCCC1,-6%,4%,-10%,-13%,5%,i
COC(=O)c1ccc(C2c3c(-c4ccccc4O)n[nH]c3C(=O)N2Cc2ccncc2)cc1 (stereo not given),-31%,0%,?,-4%,18µM*,?
CC(C)(C)c1ccc(C(=O)NCCc2ccccc2)cc1,-3%,10%,-30%,0%,-21%,i
CCC(C)(C)NC(=O)C(c1ccc(C)o1)N(Cc1cccs1)C(=O)Cn1nnc2ccccc21 (stereo not given),-42%,-12%,?,?,?,?
COc1ccc(NC(=O)C(C)Sc2cc(-c3ccccc3)nc(C)n2)cc1Cl (stereo not given),0%,/,21µM*,0%,21µM*,/
CN(CC(=O)Nc1cccc(F)c1)C(=O)c1cn(-c2ccccc2)nc1-c1ccccc1,-8%,2%,?,-12%,?,i
COC(=O)[C@H](Cc1ccccc1)NC(=O)c1cc(COc2c(F)cccc2F)on1,-13%,51%,-13%,-15%,-24%,i
COc1cc(NC(=O)Cc2nn(C)c(=O)c3ccccc23)cc(OC)c1OC,-20%,12%,?,7%,?,i
COc1ccc(OC)c(NC(=O)Cn2c(=O)c3cccn3c3ccccc32)c1,-14%,/,12µM*,?,?,/
COc1cc(/C=C\C(=O)NCc2ccc3c(c2)cc(C)n3C)cc(OC)c1OC,-90%,17%,26µM*,-5%,-20%,i
Cc1ccc(Cn2c(=N)c(S(=O)(=O)c3ccc(Br)cc3)cc3c(=O)n4ccccc4nc32)cc1,-12%,/,7%,1%,-2%,i
SMILES,HepG2 tox,ATXN2 expr inh,TDP1 cell noCPT,TGFb SMAD3 inh,TDP1 cell CPT,ATXN viability
COc1ccccc1N1CCN(C(=O)Cn2c(=O)nc(-c3ccccc3)c3ccccc32)CC1,-29%,/,15µM*,?,?,/
O=C(Nc1nccs1)C1CCCN(S(=O)(=O)c2cccc3cccnc23)C1 (stereo not given),-23%,-17%,15µM*,-29%,?,i
CCOC(=O)c1ccccc1NC1c2ccccc2C(=O)N1c1cc(C)ccn1 (stereo not given),-16%,-32%,?,-13%,23µM*,i
O=c1[nH]c2c(cnn2-c2ccc(Cl)cc2)c(=O)n1-c1cccc(Cl)c1,-33%,-13%,29µM*,0%,?,i
CC(C)CNC(=O)C1(C)CCCCCN1C(=O)c1cc2ccccc2s1 (stereo not given),-41%,-9%,?,-28%,-21%,i
CCCCn1c(N)c(N(CCOC)C(=O)COC(=O)c2cc(CCC)c(C)s2)c(=O)[nH]c1=O,2%,7%,5%,-4%,0%,i
CCN(CC)CCCN(Cc1cc2cc3c(cc2[nH]c1=O)OCO3)C(=S)NC,9%,5%,-1%,1%,20%,i
Cc1c(C(=O)OC2CCCCCC2)[nH]c2c1C(=O)CC(c1ccc(N(C)C)cc1)C2 (stereo not given),9%,-2%,?,-1%,-4%,i
CC(=O)N/C(=C\c1ccccc1)C(=O)OCC(=O)N(CC(C)C)c1c(N)n(Cc2ccccc2)c(=O)[nH]c1=O,-7%,-6%,-7%,0%,2%,i
O=[N+]([O-])c1ccc(S(=O)(=O)Nc2ccc3c(c2)OCCO3)cc1,-16%,/,16µM*,-5%,?,i
Cc1ccc(N=C2NC(=O)C(CC(=O)NCc3ccccc3)S2)cc1C (stereo not given),-22%,1%,-21%,0%,-29%,i
CCCSc1ncc(Cl)c(C(=O)Nc2ccc(S(=O)(=O)N3CCC(C)CC3)cc2)n1,-14%,/,15µM*,/,?,/
COc1ccccc1N=c1oc2cc(O)ccc2cc1C(N)=O,10µM*,-5%,?,24%,?,/
COc1cc(Br)cc(/C=C/c2ccc3cccc(O)c3n2)c1O,-33%,/,9.2µM*,?,15µM*,?
CN(Cc1ccco1)S(=O)(=O)c1csc(C(N)=O)c1,-6%,/,-2%,-1%,6%,i
Cc1ccc(-n2ncc3c2CCCC3NC(=O)c2ccccc2N2CCOCC2)cc1C (stereo not given),15%,-8%,?,-25%,16µM*,i
Cc1cccc(-c2nnc(-c3cccc(NC(=O)Cc4cccs4)c3)o2)c1,-10%,48%,15µM*,-27%,18µM*,i

# Screening data (PubChem BioAssay)
